{
  "source": "PubChem BioAssay AID624300",
  "about": "(Southern Research Specialized Biocontainment Screening …, 2012)",
  "note": "Hit rate of the full screen: of about 2,400 compounds, about 360 (15%) were called active. Only a sample is shown. Entries with a potency or affinity are not part of this list. Values without a mark were called inactive.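 How the source made its calls: active means viability falls under 70% at one or more tested concentrations, taken as toxicity; inactive means viability stays over 70% at every dose.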",
  "data": [
    {"assay": "viability loss in HeLa cells – cytotoxicity control for MgcRacGAP inhibitor project, dose response (AID 624300);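 further: 100% = median of untreated control wells on the same plate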", "conditions": "CellTiter-Glo luminescence, 24 h; series mostly up to 100 µM; viability: at the top concentration", "units": {"viability": "%"}, "values": [
      {"smiles": "CC(=O)C[C@H]1c2cc(F)ccc2S(=O)(=O)N1c1ccc(N(C)C)cc1", "viability": 92.8},
      {"smiles": "COc1cc(OC)c(OC)cc1CN1CCN(Cc2ccc(SC)cc2)CC1", "viability": 85.9},
      {"smiles": "CN1CC(=O)N(CC(=O)Nc2ccc(N(C)C)cc2)c2ccccc2C1=O", "viability": 101},
      {"smiles": "Cc1ccccc1-c1ccc(Nc2ccc(N3CCOCC3)cc2)nn1", "viability": 92.9},
      {"smiles": "CC1CCCC(N2CCN(C(=O)c3ccc([N+](=O)[O-])cc3)CC2)C1", "note": "(stereo unspecified)", "viability": 94.9},
      {"smiles": "COCCCNc1nc(=S)[nH]c2cc(OC)c(OC)cc12", "viability": 102},
      {"smiles": "OCCCCNc1cccc2ccccc12", "viability": 90.5},
      {"smiles": "COCCNCc1nc2sc(C)c(-c3ccccc3)c2c(=O)[nH]1", "viability": 91},
      {"smiles": "COc1ccc(N2CCN(CC(=O)Nc3cccc(S(=O)(=O)N4CCOCC4)c3)CC2)cc1", "viability": 96.6},
      {"smiles": "CCOc1cc(/C=N/NC(=O)CSc2cccc3cccnc23)ccc1O", "viability": 96.1},
      {"smiles": "Cc1cc(-c2ccccc2)nc2c(Br)c(=O)[nH]n12", "viability": 99.6},
      {"smiles": "O=C(O)c1ccccc1NS(=O)(=O)c1ccc(N/N=C/c2ccc(O)c(O)c2)c([N+](=O)[O-])c1", "viability": 105},
      {"smiles": "COc1cc(/C=N/NS(=O)(=O)c2ccc(C)c([N+](=O)[O-])c2)ccc1O", "viability": 107},
      {"smiles": "C[C@]12CC[C@H]3C(=CCc4cc(O)ccc43)[C@@H]1CCC2=O", "viability": 93},
      {"smiles": "CC1CCC/C(=C\\c2ccc(O)cc2)C1=O", "note": "(stereo unspecified)", "viability": 99.8},
      {"smiles": "CN(C)c1ccc(/C=C2/NC(=O)NC2=O)cc1", "viability": 94.4},
      {"smiles": "O=C1NC(=S)NC1=Cc1ccc(O)cc1", "viability": 91.2},
      {"smiles": "CCOc1ccccc1NC(=O)C(NCC1(N2CCCCC2)CCCCC1)c1ccccc1", "note": "(stereo unspecified)", "viability": 88.3},
      {"smiles": "O=C(Nc1cc(Br)c(O)c(Br)c1)c1cccc(NC(=O)c2ccco2)c1", "viability": 96.2},
      {"smiles": "O=C(NC(=S)Nc1cccc2c(O)cccc12)c1ccco1", "viability": 97.7},
      {"smiles": "Brc1csc(C=Nc2ccc3c(c2)OCCOCCOCCOCCO3)c1", "viability": 103},
      {"smiles": "CCN(CC)c1ccc(/C=N/NC(=O)OC)c(O)c1", "viability": 96.8},
      {"smiles": "Cc1ccccc1C(=O)Nc1ccc(N2CCCC2)cc1", "viability": 102},
      {"smiles": "COc1ccc(C(=O)/C=C/c2ccc(O)cc2)cc1", "viability": 110},
      {"smiles": "COC(=O)c1ccc(NC(=S)Nc2ccc(O)cc2)cc1", "viability": 105},
      {"smiles": "COC(=O)c1ccc(CNC(=O)COC(=O)/C=C/c2ccc(O)c(OC)c2)cc1", "viability": 97.8},
      {"smiles": "COCCCNC(=S)N1CCN(Cc2ccc3c(c2)OCO3)CC1", "viability": 92.5},
      {"smiles": "O=C(CC(c1ccccc1)c1ccccc1)Nc1ccc(O)cc1", "viability": 90.4},
      {"smiles": "CCOC(=O)C1CCCN(C2=NC(=O)/C(=C/c3ccc(O)c(OCC)c3)S2)C1", "note": "(stereo unspecified)", "viability": 97.8},
      {"smiles": "CCN(CC)S(=O)(=O)c1cccc(-c2n[nH]c(=S)n2/N=C/c2ccc(OC(F)F)cc2)c1", "viability": 84},
      {"smiles": "Nc1ccc(N2CCCC2)c(S(=O)(=O)Nc2cccc(C(F)(F)F)c2)c1", "viability": 83.9},
      {"smiles": "COc1ccc2c(c1)-c1nc(/N=C/c3c(O)ccc4ccccc34)sc1CC2", "viability": 97.4},
      {"smiles": "C=CCn1c(SCC(=O)c2ccc(O)c(O)c2)nnc1-c1cccc(Cl)c1", "viability": 101},
      {"smiles": "O=C(CN1C(=O)c2ccccc2S1(=O)=O)c1ccc(O)c(O)c1", "viability": 95.9},
      {"smiles": "CC1Cc2ccccc2N1C(=O)CNCCCN(C)C", "note": "(stereo unspecified)", "viability": 110},
      {"smiles": "CN(C)C(=S)N=c1ssc(=S)n1Cc1ccccc1", "viability": 118},
      {"smiles": "COc1ccc(NC2CCCN(C(=O)c3csc(C)n3)C2)cc1", "note": "(stereo unspecified)", "viability": 112},
      {"smiles": "C#CCOCCOCCOCCNc1nc(N2CCN(C(=O)[C@H](CCCCN)n3cc(CN)nn3)CC2)nc(N2CCN(C(=O)[C@H](CCC(=O)O)n3cc([C@@H](N)CCCCN)nn3)CC2)n1", "viability": 108},
      {"smiles": "C#CCOCCOCCOCCNc1nc(N2CCN(C(=O)[C@H](CCCCN)n3cc(CN)nn3)CC2)nc(N2CCN(C(=O)[C@H](CCCCN)n3cc(CN)nn3)CC2)n1", "viability": 101},
      {"smiles": "Cc1ccc(CCNc2ccc3ccccc3c2)cn1", "viability": 93.3},
      {"smiles": "COc1cc(/C=C/CN2CCN(CCC(C)C)C(CCO)C2)ccc1O", "note": "(stereo unspecified)", "viability": 104},
      {"smiles": "Nc1ccccc1Sc1ccc(C(=O)c2ccccc2C(=O)O)cc1[N+](=O)[O-]", "viability": 94},
      {"smiles": "COc1ccc(NC2CCCN(C(=O)CCc3cn[nH]c3)C2)cc1", "note": "(stereo unspecified)", "viability": 106},
      {"smiles": "COc1cccc(C(=O)Nc2cc3c(cc2N2CCCC2)n(C)c(=O)n3C)c1", "viability": 85.1},
      {"smiles": "CCn1c(=O)n(CC)c2cc(N3CCCC3)c(NC(=O)c3ccccc3)cc21", "viability": 93.1},
      {"smiles": "CN=Cc1cc(-c2ccccc2)sc1O", "viability": 95.9},
      {"smiles": "COc1cc(/C=N/NC(=O)C(C)Nc2n[nH]c(=O)[nH]c2=O)ccc1O", "note": "(stereo unspecified)", "viability": 96.5},
      {"smiles": "COc1ccc(CN2CCN(c3ccccn3)CC2)c(OC)c1C", "viability": 94},
      {"smiles": "COc1ccccc1OCC#CCn1ccnc1", "viability": 94.7},
      {"smiles": "COc1cc(/C=N/N2C(=O)c3ccccc3C2=O)ccc1O", "viability": 92.9},
      {"smiles": "COc1cc(C2C(=O)c3ccccc3C2=O)ccc1O", "viability": 102},
      {"smiles": "Oc1ccc(/C=N/NC(=S)NCCN2CCOCC2)c(O)c1", "viability": 91.6},
      {"smiles": "CC(=O)N1CCN(c2ccc(NCc3ccc(F)cc3)cc2)CC1", "viability": 97.8},
      {"smiles": "Clc1ccc(CNc2ccc(N3CCN(Cc4ccccc4)CC3)cc2)cc1", "viability": 87.6},
      {"smiles": "CSCCOC(=O)C1=C(C)Nc2ccc(C)cc2S1", "viability": 111},
      {"smiles": "COc1cc(/C=N/n2c(-c3cc(C)[nH]n3)n[nH]c2=S)cc(OC)c1O", "viability": 104},
      {"smiles": "COc1cc(OC)c2cc[nH]c2c1", "viability": 99.2},
      {"smiles": "C[n+]1c(-c2ccccc2)cc2c(=Cc3ccc([N+](=O)[O-])cc3)c3ccccc3n21", "viability": 88.6},
      {"smiles": "COc1cc(C=C2C(=O)c3ccccc3C2=O)cc(OC)c1OC", "viability": 97.8},
      {"smiles": "CCOC(=O)c1sc(=S)[nH]c1C", "viability": 95.2},
      {"smiles": "c1cc(CNc2ccc3c(c2)OCO3)ccn1", "viability": 96.6},
      {"smiles": "COc1cccc(CN2CCN(Cc3cccc(Oc4ccccc4)c3)CC2)c1OC", "viability": 83.3},
      {"smiles": "CC1(C)CC(=O)C(C(C2=C(O)CC(C)(C)CC2=O)c2cccs2)C(=O)C1", "note": "(stereo unspecified)", "viability": 100},
      {"smiles": "COc1ccccc1NS(=O)(=O)c1cc(N)ccc1N1CCCC1", "viability": 89.7},
      {"smiles": "COc1ccc(/C=N/Nc2ccccn2)cc1O", "viability": 90.9},
      {"smiles": "Cc1sc2ncnc(N/N=C/c3ccc(O)cc3)c2c1C", "viability": 95.2},
      {"smiles": "COc1cc(/C=C/C(=O)OCC(=O)Nc2ccc(S(=O)(=O)N3CCCC3)cc2)ccc1O", "viability": 94.6},
      {"smiles": "CNC(=S)N/N=C/c1ccc(N2CCOCC2)s1", "viability": 87.5},
      {"smiles": "NC(=O)N/N=C/c1ccc(N2CCOCC2)s1", "viability": 92.3},
      {"smiles": "COc1cc(/C=N/n2cnnc2)ccc1OC(=O)c1ccncc1", "viability": 106},
      {"smiles": "CSc1nc(=S)c2[nH]c(=S)[nH]c2[nH]1", "viability": 101}
    ]}
  ]
}
